# Most compounds without a hit are left out; they make up all but 5.4% or so of the library.
# AHR act = human AHR activation. P35869. AHR-responsive luciferase reporter cells, luminescence. activation, % at 5 µM. actives 2.5% (n = 320,000); in the data active = activation above about 47%;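 note: 0% = vehicle wells and 100% = reference agonist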
# NR0B1 inh = NR0B1 (DAX1) inhibition; actives 0.99% (n = 340,000); inhibition, % at 6.75 µM; HEK293 Gal4-DAX1 luciferase reporter, luminescence; P51843;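 active = inhibition above the mean over all tested compounds plus 3 SD, cut at about 4.2% in these data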;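 note: 0% = DAX1-transfected cells with DMSO and 100% = empty-vector control cells with DMSO; inhibition shows as a rise in luminescence from relieved DAX1 repression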
# Target sequence (P51843 207-470 limits assumed): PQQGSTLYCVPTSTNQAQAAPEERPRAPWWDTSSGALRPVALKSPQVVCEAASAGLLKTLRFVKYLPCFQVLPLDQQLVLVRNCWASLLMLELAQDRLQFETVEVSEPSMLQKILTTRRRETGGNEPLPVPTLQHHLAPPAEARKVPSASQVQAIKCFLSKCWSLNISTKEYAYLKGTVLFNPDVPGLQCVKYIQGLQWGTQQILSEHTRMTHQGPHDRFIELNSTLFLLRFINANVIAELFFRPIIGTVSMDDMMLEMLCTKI
# HSF1 inhib = HSF1 inhibition; actives 0.77% (n = 300,000); activity change, negative = inhibition, % at 7.5 µM (by protocol); NIH3T3-HGL HSE-luciferase, MG132-induced, luminescence 8 h; stronger effect = lower value;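 active = more than half of replicate wells show activity change below -50%, luminescence cut by over half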;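 note: luciferase reports HSF-1 transcriptional activity via heat shock element; 0% = median of DMSO wells and -100% = zero luminescence signal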
# GAA850 FXN act = frataxin GAA850 promoter activation | actives 0.56% (n = 360,000) | activation, % at 6 µM | HEK293 lucGAA850 FXN promoter luciferase reporter, 24 h; percent of 10 µM SAHA response;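 active = activation above the average of all compounds screened plus 3 SD, cutoff fixed separately per campaign, cut at about 7.5% in these data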;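 note: 0% = DMSO wells and 100% = 10 µM SAHA wells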
# HSF-1 act = increases HSF-1 driven luciferase reporter signal; actives 1.7% (n = 300,000); activation, % at 9 µM; NIH3T3-HGL HSF-1 luciferase reporter, MG132, 8 h; 100% = twice DMSO control signal;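 active = mean replicate activation of at least 50% with a set share of replicates each reaching 50%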;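 note: 0% = median of the neutral control wells and 100% = twice that signal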
# The depositor's hits bear a star; x = no result given.
SMILES,AHR act,NR0B1 inh,HSF1 inhib,GAA850 FXN act,HSF-1 act
CCN(CC)C(=O)C1=C(C)N(Cc2ccc(OC)cc2)C(=O)C(CC(=O)NCc2cccs2)C1 (centres undefined),x,0.4,x,1.0,x
Cc1ccc(-c2csc3ncnc(N4CCN(C(=O)c5ccco5)CC4)c23)cc1,-1.3,-0.8,x,-1.4,x
Cc1cc(Cl)ccc1OCC(=O)Nc1ccncc1,1.3,-5.6,-59.3*,-0.2,-69.4
CNC(=O)c1ncnnc1N(C)C(=O)NCc1ccccc1,-0.6,9.6*,-8.2,0.6,-17.3
O=C1NC(Nc2nccs2)(C(F)(F)F)C(=O)N1CCc1ccccc1 (centres undefined),0.9,-1.1,-12.0,0.9,16.0
CCCc1nnc(N2C(=O)c3cccc4cccc(c34)C2=O)s1,73.3*,1.6,10.1,1.4,4.7
O=C(CNC(=O)c1ccncc1)N/N=C/c1ccc(Br)cc1,-2.2,6.5*,-11.8,0.6,-4.6
Cc1cccc(C)c1N1CCN(c2ccc3nnc(C(F)(F)F)n3n2)CC1,3.9,0.5,88.2,2.3,129.3*
CC(=O)Nc1ccc(C(=O)COC(=O)c2cc(C)oc2C)c(F)c1,2.9,-0.4,x,-1.2,x
Cc1ccc(/C=N/Nc2ccc(Cl)c(C(=O)O)c2)s1,2.7,-2.1,4.1,2.2,13.5
Cc1cc(SCC(=O)c2cc3ccccc3o2)nc2ccccc12,51.6*,-0.2,2.7,1.4,10.6
COCC(C)n1c(SCC(=O)Nc2ccc3c(c2)OCCO3)nc2ccccc2c1=O (centres undefined),-0.9,-0.2,x,1.3,x
Cc1c(-c2ccccc2)cnc2c(C)cccc12,18.9,2.1,5.9,1.4,38.8
CCOc1ccccc1C(=O)Nc1cc(C)ccc1NC(=O)c1ccco1,67.5*,-0.2,-0.8,-6.3,-11.0
Cc1cccc(NS(=O)(=O)c2ccc(NC(=O)CN(c3cc([N+](=O)[O-])ccc3C)S(C)(=O)=O)cc2)c1,18.9,-3.1,3.1,0.1,22.4
CC(=O)C1=C(C)NC2(O)c3ccccc3C(=O)C12O (centres undefined),6.7,-0.1,16.8,-0.5,61.6*
Cc1nc(-c2ccc(Cl)cc2)sc1C1(C)CC(c2ccc(Cl)cc2)=NO1 (centres undefined),8.2,1.0,-63.2*,3.6,-71.0
NNc1cc([N+](=O)[O-])cc2c1C(=O)N(Cc1ccccc1)S2=O (centres undefined),0.4,0.9,2.6,0.0,2.1
O=C(COc1ccccc1)Nc1ccc(S(=O)(=O)Nc2ncccn2)cc1,5.0,-0.1,-6.6,3.6,-5.8
c1ccc(-c2ccc(-c3nc(-c4ccccn4)no3)cc2)cc1,-9.1,-5.2,-87.7*,-16.4,-89.0
O=C(Nc1cccc(NC(=O)c2nccc3ccccc23)c1)c1ccco1,101.7*,0.7,x,7.1,x
Cc1ccc(N/N=C(\C#N)C(=N)N2CCCCC2)cc1,26.7,7.4*,25.7,1.7,42.0
CCNS(=O)(=O)c1ccc(CCC(=O)N2CCCC2)cc1,0.7,5.1*,1.1,-0.4,-18.9
CCOC(=O)COc1ccc(/C=C2/SC(=Nc3ccccc3)N(Cc3cccnc3)C2=O)cc1OC,-0.8,1.2,28.3,1.4,63.7*
Nc1c(C(=O)N2CCOCC2)sc2nc3c(cc12)CCCC3,48.6*,-3.0,-9.6,-4.1,-12.4
SMILES,AHR act,NR0B1 inh,HSF1 inhib,GAA850 FXN act,HSF-1 act
CC1CCCCN1C(=O)c1ccccc1OC1CCN(S(C)(=O)=O)CC1 (centres undefined),-3.5,0.8,-39.0,1.7,-53.5
Cc1ccc(-c2nc(C#N)c(NCC3CCCO3)o2)cc1 (centres undefined),62.9*,1.9,6.3,4.8,15.7
CCOC(=O)c1sc(NC(=O)c2sccc2C)cc1C,-10.0,3.0,41.9,5.0,73.4*
COc1ccc2oc(C(=O)OCC(=O)N(C)c3c(N)n(Cc4ccccc4)c(=O)[nH]c3=O)c(C)c2c1,2.7,-1.5,-8.4,-0.8,-4.8
CC1CCCCC1NC(=O)c1cc2ccccc2o1 (centres undefined),6.2,0.1,-0.8,1.8,17.1
CC(C)(C)c1ccc(CC(=O)N2CCC2(C)C(=O)NS(=O)(=O)c2cccc(F)c2)cc1 (centres undefined),x,x,x,0.1,x
CC(NC(=O)COC(=O)Cc1cccs1)c1ccc(F)cc1 (centres undefined),x,0.5,x,0.6,x
CC(C)c1ccc(CN2CCN(C(=O)CSc3nnnn3C3CC3)CC2)cc1,-4.5,-2.4,x,-4.2,x
CCOC(=O)/C(=C/C1=CC(=C/N(C)C)/C(=O)O1)C(C)=O,-2.1,4.1,-7.3,2.8,7.5
COC(=O)c1cc(-c2cccs2)[nH]n1,0.6,-0.3,10.2,0.7,10.2
Cc1cc(/C=N/NC(=O)c2ccsc2)c(C)n1-c1cnccn1,77.5*,0.3,16.1,4.8,21.1
Cc1nnc2n(c1=O)N=C(c1ccc(Cl)cc1)CS2,79.0*,-0.6,12.5,5.5,16.4
COc1ccc(C2c3ccc(O)cc3Oc3ncn(Cc4ccco4)c(=N)c32)cc1 (centres undefined),3.2,1.5,34.6,0.3,75.2*
COCCCNc1cc(C)nc2ccccc12,40.9,-0.1,-5.4,1.7,-12.8
CCOc1ccc(N2C(=O)C(Cl)=C(Nc3ccccc3O)C2=O)cc1,15.3,-0.3,43.7,0.9,66.7*
CCCCOc1ccc(/C=C/C(=O)N(CC)CC(=O)Nc2ccc3c(c2)OCCO3)cc1OC,3.3,-2.4,1.0,1.2,2.4
Cn1c(CSCc2ccccc2)nnc1SCC(=O)Nc1nccs1,3.5,-0.8,-5.2,0.6,-5.4
O=C(Nc1ccc(OC(F)F)c(Cl)c1)c1cccc(OC(F)F)c1,-7.1,-0.6,2.6,0.4,9.8
Cc1cc(C(=O)N2CCC2(C)C(=O)Nc2cccc3c2CCCC3)nn1C (centres undefined),x,x,x,2.6,x
CCn1c(=O)c(C(=O)CC#N)c(N)n(Cc2ccccc2)c1=O,0.7,4.9*,2.6,2.3,12.8
O=C(Nc1ncc([N+](=O)[O-])s1)c1cccc([N+](=O)[O-])c1,4.1,4.6*,9.2,3.9,34.8
Cc1cccc(NC(=O)c2nc[nH]c2C(=O)N[C@@H](C)CO)c1,x,0.7,x,-0.2,x
COc1ccc(C2=Nn3c(nnc3-c3ccccc3OC)SC2)cc1OC,35.0,-4.2,-16.0,7.0,-16.7
CCc1ccc(NC2=CC(=O)C(=O)c3ccccc32)cc1,x,-0.8,x,0.4,x
CCC(C)[C@H](NC(=O)N1CCC(C)CC1)C(=O)OC (some centres undefined),-0.9,1.1,-2.5,0.1,-2.1
CC(=O)c1c(C)[nH]c(C(=O)Nc2ccc(C)cc2Br)c1C,52.5*,0.3,22.6,4.2,33.6
CCOC(=O)c1c(-c2ccccc2)csc1NC(=O)CCN1CCOCC1,10.4,-0.8,29.6,2.5,74.4*
O=C(Cc1ccccc1)NNc1ccc2ccccc2c1,38.3,3.0,-63.2*,2.8,-67.2

# Compound activity: PubChem, several laboratories
